GPR151 activ: human GPR151 activation. 1% of 650,000 active. PathHunter beta-arrestin GPR151 cells, luminescence. Q8TDV0. activation, % at 11.2 µM; in the data active = activation above about 4.9%;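 also: 0% = median of compound wells and 100% = cells with positive control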
TEAD-YAP block: TEAD-YAP interaction inhibition. HEK-TIYL cells, TEAD-Gal4/YAP UAS-luciferase luminescence. inhibition, % at 9.12 µM. 1.4% of 640,000 active; in the data active = inhibition above about 32%;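 also: 0% = median of test compound wells and 100% = reference inhibitor wells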
MITF primary: inhibitors of human MITF | O75030 | AlphaScreen MITF homodimerization, bead proximity signal | inhibition, % at 2.6 µM | 0.91% of 650,000 active; in the data active = inhibition above about 50%;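 also: 0% = vehicle wells with protein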
FBW7 activator: activators of human E3 ligase FBW7; Q969H0; AlphaScreen FBW7–phospho-cyclin E peptide binding, activator screen; normalized activity (activation), % at 26.1 µM; 0.13% of 650,000 active; AID 1259310; in the data active = normalized activity above about 1.9%;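 also: purified mutant Fbw7 with reduced substrate affinity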
Target sequence (Q969H0 whole entry, looked up): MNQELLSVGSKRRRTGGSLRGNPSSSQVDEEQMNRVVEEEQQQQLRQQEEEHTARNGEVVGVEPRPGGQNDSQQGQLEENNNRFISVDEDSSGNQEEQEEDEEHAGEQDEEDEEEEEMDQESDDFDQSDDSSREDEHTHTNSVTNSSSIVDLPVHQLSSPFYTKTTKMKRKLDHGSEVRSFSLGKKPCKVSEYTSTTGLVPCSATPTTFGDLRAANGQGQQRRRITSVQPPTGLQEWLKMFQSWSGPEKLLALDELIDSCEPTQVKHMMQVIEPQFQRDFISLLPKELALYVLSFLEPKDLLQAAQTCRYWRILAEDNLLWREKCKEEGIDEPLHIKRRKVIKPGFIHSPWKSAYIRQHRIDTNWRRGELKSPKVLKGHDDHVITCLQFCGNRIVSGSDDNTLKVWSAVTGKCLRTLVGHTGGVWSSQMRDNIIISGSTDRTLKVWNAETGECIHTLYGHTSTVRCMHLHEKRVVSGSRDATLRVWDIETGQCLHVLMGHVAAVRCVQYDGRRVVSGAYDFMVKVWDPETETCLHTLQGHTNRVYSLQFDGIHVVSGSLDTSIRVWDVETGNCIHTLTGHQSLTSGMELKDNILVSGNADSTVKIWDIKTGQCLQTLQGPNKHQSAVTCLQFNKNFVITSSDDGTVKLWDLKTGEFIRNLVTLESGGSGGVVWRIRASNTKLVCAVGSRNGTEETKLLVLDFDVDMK
* marks the source's active call; other numbers are inactive results; · = no result shown; ! = repeats disagree. Hits are enriched below; roughly 3.5% of the tested compounds scored in any of these assays.

SMILES	GPR151 activ	TEAD-YAP block	MITF primary	FBW7 activator
COc1cc2c(cc1OC)[C@@H]1C(=O)c3ccc4c(c3O[C@@H]1CO2)C[C@H](C(C)C)O4	2	68*	13	0
CCOc1ccc(C(=O)Nc2ccc(Cl)cc2C(=O)c2ccccc2Cl)cc1	0	3	16	0
COc1ccc2c(c1)[nH]c1c(C)nccc12	0	85*!	-9	0
Nc1[nH]nc2c1C(c1ccccc1)=NP(c1ccccc1)(c1ccccc1)=N2	1	10	3	0
CC(=O)OC1CCC23C(=O)OC45CCC(C6=CC(=O)OC6)C4(C)CCC2C5CCC3(O)C1 (stereo not given)	2	102*	-6	0
COc1ccc(O)c(CN2CCN(C)CC2)c1	-2	2	16	0
CN1CC=C(c2noc(CCC(=O)Nc3ccc(F)c(Cl)c3)n2)CC1	-1	-1	39	2.1*
CCC1/C=C/C=C/C[C@H](C)[C@@H](O)[C@](C)(O)C(=O)[C@@H](C)[C@H](O)[C@@H](C)C(=O)[C@H](C)[C@@H](O)[C@H](C)/C=C/C(=O)OC2[C@@H](C)C(CC1)OC1(CC[C@@H](C)C(C[C@H](C)O)O1)[C@@H]2C (stereo not given in full)	4	94*	-1	0
CCOC(=O)C1=C(N)OC(CC(=O)OC)=C(C(=O)OC)C12C(=O)Nc1ccccc12 (stereo not given)	0	0	5	0
Cc1ccc(N2C(=O)/C(=C\C=C\c3ccco3)C(=O)NC2=S)cc1	-1	-1	59*	0
CC[C@@]1(O)C(=O)OCc2c1cc1n(c2=O)Cc2cc3ccccc3nc2-1	0	76*	8	0
N#CC(C#N)=Cc1cc(C=C(C#N)C#N)c(O)o1	1	14	84*	-1
O=C1NC(=O)C(=C/C=C/c2ccccc2[N+](=O)[O-])C(=O)N1	1	-7	-2	-1
COc1cc(C=C2C(=O)NC(=S)NC2=O)ccc1OCc1cccc(C(=O)O)c1	-8	85*	-20	0
O=C1NC(=S)NC(=O)C1=Cc1cc2c(cc1[N+](=O)[O-])OCO2	0	-1	86*	-1
C[C@]12CC[C@H](O)C[C@H]1CC[C@@H]1[C@@H]2CC[C@]2(C)[C@@H](C3=CC(=O)OC3)[C@@H](O)C[C@]12O	-1	95*	22	0
COc1ccc(C2NCc3ccccc3-n3cccc32)c(OC)c1OC (stereo not given)	-1	6	-14	0
OCCC1CN(Cc2ccc(F)cc2)CCN1Cc1ccccc1 (stereo not given)	-1	12	6	0
COc1ccc(O)c(CN2CCN(Cc3cccc(C)c3)CC2)c1	0	-4	72*	0
CCOP(=O)(CN1CCCCC1)OCC	-2	8	1	0
O=[N+]([O-])c1cccc(CN2CCN(Cc3ccccc3)CC2)c1	-1	2	36	0
C[N+]1(C)CCc2cc3c(cc2[C@H]1[C@@H]1OC(=O)c2c1ccc1c2OCO1)OCO3	4	-4	19	1
CC(C)C[C@H]1C(=O)N2CCN(Cc3ccccn3)C[C@@H]2C(=O)N1C	0	-28	-9	0
CN1C(=O)NC(=O)/C(=C\c2cccc(Oc3ccccc3)c2)C1=O	-1	15	65*	0
Cn1c(=O)c2[nH]c(CNCCc3ccccc3)nc2n(C)c1=O	-1	3	2	0
SMILES	GPR151 activ	TEAD-YAP block	MITF primary	FBW7 activator
COc1ccc(N2CCN(Cc3ccc(F)cc3F)CC2)cc1	-2	-3	56*	0
O=C1NC(=S)N(c2ccccc2)C(=O)/C1=C/c1ccco1	3	9	66*	-1
COc1ccccc1CN1CCN(CC(C)(C)C)C(CCO)C1 (stereo not given)	-1	-7	1	0
COc1ccc(O)c(CN2CCN(Cc3ccccc3)CC2)c1	-1	4	-1	0
COc1ccc(N2CCN(Cc3ccccc3[N+](=O)[O-])CC2)cc1	-1	-11	57*	0
O=C1/C(=C/c2cccnc2)N2CCC1CC2	0	-7	2	0
CCOC(=O)C1(c2ccccc2)CCN(CCC(=O)Nc2nccs2)CC1	0	-6	-4	0
CN1CCN(C(=O)COc2ccc(Cl)cc2)CC1	1	5	-1	0
COc1ccc(-n2cnc3cc(C(=O)N4CCC5(CC4)OCCO5)ccc32)cc1	0	48*	2	0
CCOC(=O)C1C2NC(=S)N(c3cccc(Cl)c3)C1(C)Oc1c(Cl)cc(Cl)cc12 (stereo not given)	-1	55*	-10	0
CCn1nc(-c2cccnc2)nc2c(=O)n(C)c(=O)nc1-2	-5	76*	-7	0
Cc1cccc(CN2CCN(Cc3ccccc3)C(CCO)C2)c1 (stereo not given)	0	9	8	0
Cc1ccccc1CN1CCN(c2ccc(Cl)cc2)CC1	0	-2	-5	0
CCN(CC)c1ccc(CNCCc2c(C)[nH]c3ccccc23)cc1	0	9	75*	0
CC1CCCC(N2CCN(C(=O)COc3ccccc3)CC2)C1 (stereo not given)	0	3	25	0
C[C@@H]1C[C@@H]([C@H](O)CC2CC(=O)NC(=O)C2)C(=O)[C@@H](C)C1	-3	98*	-9	0
COc1ccc(S(=O)(=O)N(C)[N+](=O)[O-])cc1	0	0	-3	0
Cc1cc([N+](=O)[O-])c2ccccc2[n+]1[O-]	-2	92*	-7	0
COC(=O)C1C2c3ccccc3OC1(C)N=c1s/c(=C\c3ccccc3F)c(=O)n12 (stereo not given)	-1	-2	2	0
COc1ccc(N2C(=O)NC(=O)/C(=C/c3ccc(Br)o3)C2=O)cc1	3	3	73*	0
COc1ccc(-c2nc3ccccc3c(=O)n2-c2cc(C)ccn2)cc1	-1	-14	14	0
CC(=O)[O][Hg][c]1ccccc1	1	98*	-4	0
CCN1CCC(O)(c2ccccc2)C(C(=O)c2ccccc2)C1 (stereo not given)	-1	4	9	2.0*
NC(=O)C1CCN(/C=C2\C(=O)NC(=O)N(Cc3ccco3)C2=O)CC1	-1	12	58*	0
CN1CCN(c2ccc([N+](=O)[O-])cc2C#N)CC1	1	4	9	0
